The values that follow come from PubChem BioAssay (EPA / NIEHS).

The test system of one test is TTR (gene 7276). The experiment in a line: CCTE_GLTED_hTTR_0.5uM: CCTE's human Transthyretin (hTTR) Inhibition Assay, with 0.5uM TTR, Great Lakes Toxicology and Ecology Division (GLTED) Lab (AID 2284320). The method in brief:
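Cell-free displacement assay in which human TTR at 0.5 uM was incubated with test chemical for 2 h. Displacement of the ANSA probe was read by fluorescence at 380 nm excitation/475 nm emission. Loss of signal was fitted in the positive direction versus DMSO.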

Test [1] in a line: Tanguay_ZF_120hpf_MO24: Oregon State University Tanguay Lab 24 Hour Post-fertilization zebrafish Assay for Mortality (AID 2284389). Here is the method: (§1) Tanguay_ZF_120hpf is a whole embryo, multiplexed endpoint assay using zebrafish larvae exposed for 120 hours post fertilization on a 96-well plate.Tanguay_ZF_120hpf_MO24 is one of one assay component(s) measured or calculated from the Tanguay_ZF_120hpf assay. It is designed to make measurements of zebrafish development as detected with brightfield microscopy of developing zebrafish embryos.Data from the assay component Tanguay_ZF_120hpf_MO24 was analyzed into 1 assay endpoints. This assay endpoint, Tanguay_ZF_120hpf_MO24, was analyzed in the positive analysis fitting direction relative to DMSO as the negative control and baseline of activity. […]
(§2) Zebrafish husbandry: Tropical 5D wild-type adult zebrafish were housed in at an approximate density of 1000 per 100 gallon tank at the Sinnhuber Aquatic Research Laboratory, Oregon State University, Corvallis, OR. […] At 24 hpf, embryos were assessed for photomotor response using a custom photomotor response analysis tool (PRAT) and for developmental toxicity endpoints (MO24: mortality at 24 hpf, DP: developmental progression, SM: spontaneous movement, and NC: notochord distortion). At 120 hpf, locomotor activity was measured using Viewpoint Zebralab and assessed for 13 endpoints. […] If mortality occurred for an embryo (at either 24 or 120 hpf), the non-mortality endpoints were not measured.

The nature of test [2]: Tanguay_ZF_120hpf_DP24: Oregon State University Tanguay Lab 24 Hour Post-fertilization zebrafish Assay for Delayed Development (AID 2284390). The method, boiled down:
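Dechorionated 5D wild-type zebrafish embryos exposed statically from 6 hpf, one per well, 0.64% DMSO final, 28 C, sealed and dark. Developmental progression scored at 24 hpf by brightfield as binary present/absent; dead embryos excluded.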

The nature of test [3]: Tanguay_ZF_120hpf_CRAN: Oregon State University Tanguay Lab 120 Hour Post-fertilization zebrafish Assay for Craniofacial Malformation (AID 2284397). Here is the method:
as §1, with “plate.Tanguay_ZF_120hpf_CRAN” for “plate.Tanguay_ZF_120hpf_MO24”, “Tanguay_ZF_120hpf_CRAN” for “Tanguay_ZF_120hpf_MO24”, “Tanguay_ZF_120hpf_CRAN,” for “Tanguay_ZF_120hpf_MO24,”
as §2

A short description of test [4]: Tanguay_ZF_120hpf_AXIS: Oregon State University Tanguay Lab 120 Hour Post-fertilization zebrafish Assay for Axial Malformation (AID 2284398). The method, boiled down: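 Dechorionated 5D wild-type zebrafish embryos exposed statically, one per well, from 6 to 120 hpf at 28C, 0.64% DMSO. Axial malformation scored as present/absent by brightfield microscopy at 120 hpf; dead embryos not scored.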

Test [5] in a line: VALA_TUBIPS_Antagonist_CellCount: Viability Assessment in the VALA Sciences human iPS-derived Endothelial Tubule Formation (TUBIPS) Antagonism Assay (AID 2284335; active = hit-call score of the fitted dose curve at least 0.9, where 1 is the maximum).
Test [6] can be described thus: VALA_MIGHUV1_ScratchOnly_WoundArea: VALA Sciences human Umbilical Vein Endothelial Cell Migration (MIGHUV) Assay, Area of Scratch Wound Inhibited Recovery (AID 2284336; active = hit-call score of the fitted dose curve at least 0.9, where 1 is the maximum). The method in brief:
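HUVEC monolayers (9000 cells/well) were scratched after 24 h, dosed within 30 min (six concentrations, triplicate, 0.1% DMSO), allowed 24 h recovery, then fixed. Hoechst-stained nuclei in the wound imaged; cytochalasin D as reference.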

Test [7] is described as follows: VALA_TUBIPS_Agonist_CellCount: Viability Assessment in the VALA Sciences human iPS-derived Endothelial Tubule Formation (TUBIPS) Agonism Assay (AID 2284338; active = hit-call score of the fitted dose curve at least 0.9, where 1 is the maximum).
Test [8] is described as follows: VALA_TUBHUV_Antagonist_TubuleLength: VALA Sciences human Umbilical Vein Endothelial Tubule Formation (TUBHUV) Antagonism Assay (AID 2284325; active = hit-call score of the fitted dose curve at least 0.9, where 1 is the maximum). The method in brief:
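HUVEC–HDF co-culture (1:3) pre-grown 3 days with 10 ng/ml VEGF, then 3 days with compound plus VEGF. Fixed, nuclear and CD31 stained; total tubule length by imaging versus 0.1% DMSO; suramin 100 uM positive control.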

The structures appear in SMILES notation. Values joined by “and” are separate entries in the source; they are usually repeats but may differ in a detail not shown here. Equal values may be shown once. Records with an inconclusive call do not appear. A structure can be active in one record and inactive in another. Active and inactive are the calls of the source. The calls were made as follows, unless noted: active = hit-call score of the fitted dose curve at least 0.9, where 1 is the maximum; inactive = score below 0.9.

Turning to `O=C(O)C(F)(F)C(F)(F)C(F)(F)C(F)(F)C(F)(F)C(F)(F)C(F)(F)F`, in the test with TTR (gene 7276), the AC50 (as a rule, the concentration giving half of the maximal activity seen) was 450 nM (active) [middle of 4 runs]. Further, the result in test [1], in [2], in test [3] and in test [4] was inactive.
Turning to `O=S(=O)(O)C(F)(F)C(F)(F)C(F)(F)C(F)(F)C(F)(F)C(F)(F)C(F)(F)C(F)(F)F`, the AC50 in the test with TTR (gene 7276) was 489 nM (active) and 455 nM (active); in [3], 32.7 µM (active) and 91 µM (active); in test [4], 37.8 µM (active). Besides, the call in test [5], in test [6], in test [7], in [1], in test [2] and in test [4] was inactive.
On to `Oc1cc(Cl)ccc1Oc1ccc(Cl)cc1Cl`, for which the compound was called inactive in test [8]. Further, the figures for the AC50 in [5] and in [7] were 0.00562 µM (active) and 7.53 µM (active), respectively.
